Records with an inconclusive call do not appear. The source made the active and inactive calls. Unless noted, the call rests on the fitted dose curve; in most records, active means well fitted curve in the direction sought with a large enough effect; inconclusive means small, poorly fitted or top-dose-only effect, or another doubt; inactive means no such curve, though single readings can be large; an effect the other way counts as inactive or inconclusive.
Key:
[1] = Cell Viability - BJ (AID 421; calls by dose curve;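 further: potency means the concentration at half of the fitted maximal effect; cells exposed to compound for 40 hours at 37 °C before readout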); conditions: BJ fibroblast viability, qHTS
In short: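 Cytotoxicity as drop in intracellular ATP (CellTiter-Glo, 20 min RT) after 40 hr compound exposure of BJ fibroblasts at 37 °C. Titrations scaled between DMSO and 100 uM tamoxifen, Hill-fitted for AC50.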

[2] = Cell Viability - Jurkat (AID 426;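 active means dose-dependent loss of cell ATP signal giving a full or clear fitted curve, ranked by lower potency value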; further: potency means the concentration at half of the fitted maximal effect); conditions: qHTS
In short: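 qHTS, 1536-well; Jurkat E6-1, 5000 cells/well, complete medium; cpd 40 hr, 37 °C; CellTiter-Glo 20 min RT; luminescence. AC50 by Hill fit.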

[3] = Cell Viability - Hek293 (AID 427;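 active means compounds whose dose-response curve shows a full or clear partial loss of cell viability, called from curve shape rather than a numeric limit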;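 further: potency means the concentration at half of the fitted maximal effect; cells exposed to compound for 40 hours at 37 °C before reading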); conditions: qHTS
In short: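 Luminescent ATP content (CellTiter-Glo, 20 min at room temperature) was measured after a 40 hr, 37 °C compound exposure of HEK293 cells. AC50 values came from Hill-equation fits of qHTS concentration-response data normalized to DMSO and 100 uM tamoxifen.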

[4] = Cell Viability - HepG2 (AID 433; calls by dose curve;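 further: potency means the concentration at half of the fitted maximal effect; potency for ATP loss meaning cytotoxicity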); conditions: qHTS
In short: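 Cytotoxicity is scored as loss of intracellular ATP in HepG2 cells exposed to compounds for 40 h. Concentration-response curves, normalized to DMSO and 100 uM tamoxifen, give AC50 values.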

[5] = Cell Viability - MRC5 (AID 434; calls by dose curve;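 further: potency means the concentration at half of the fitted maximal effect; potency reflects cytotoxicity seen as loss of intracellular ATP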); conditions: MRC5 lung fibroblast viability, qHTS
In short: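 MRC5 normal human lung fibroblasts (1500/well) were treated with compounds for 40 hr at 37 °C in complete medium, and viable cells were measured as intracellular ATP by CellTiter-Glo luminescence. AC50 came from Hill fits, normalized to DMSO and 100 uM tamoxifen.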

[6] = Cell Viability - SK-N-SH (AID 435; calls by dose curve;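 further: potency means the concentration at half of the fitted maximal effect; compound exposure lasted 40 h at 37 °C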); conditions: SK-N-SH neuroblastoma cell viability qHTS
In short: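 Cells seeded at 1500 per well and incubated 5 hr at 37 °C. Compound added, then 40 hr at 37 °C. CellTiter-Glo added, 20 min at room temperature, luminescence read.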

[7] = Cell Viability - N2a (AID 540); conditions: N2a mouse neuroblastoma cell viability; at 92.2 µM (top of the series);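 further: plate controls were DMSO alone for no effect and tamoxifen control for full effect; nearly all actives have a fitted effect of over 45% in size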
In short: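 Luminescent ATP signal (CellTiter-Glo, 20 min at room temperature) served as the viability read-out after N2a cells were treated with compounds for 40 hours at 37 °C. Concentration-response data were fitted to the Hill equation for AC50.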

[8] = Cell Viability - NIH 3T3 (AID 541); conditions: NIH 3T3 cell viability, qHTS; activity change, negative = cytotoxicity: at 92.2 µM (top of the series);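 further: plate controls were DMSO alone for no effect and tamoxifen positive control for full effect; nearly all actives have a fitted effect of over 25% in size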
In short: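 Luminescent ATP signal (CellTiter-Glo) served as the viability read-out after NIH 3T3 cells were exposed to compounds over a concentration range for 40 hr at 37 °C. Hill-equation modelling of concentration-response data gave AC50.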

[9] = Cell Viability - HUV-EC-C (AID 542); further: on the % scale 0 is the no-effect control and ±100 the full control effect; nearly all actives have a fitted effect of over 35% in size
In short: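 qHTS cytotoxicity: HUV-EC-C, 1000 cells/well, 5 hr settle, compound 40 hr 37 °C, CellTiter-Glo, luminescence. AC50 via Hill equation.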

[10] = Cell Viability - H-4-II-E (AID 543); further: on the % scale 0 is the no-effect control and ±100 the full control effect; nearly all actives have a fitted effect of over 35% in size
In short: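 Luminescent ATP signal (CellTiter-Glo) served as the viability read-out, with cytotoxicity seen as a concentration-dependent ATP drop. Cells were treated for 40 hours in complete medium. AC50 values derive from Hill-equation modelling.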

[11] = Cell Viability - SH-SY5Y (AID 544); conditions: SH-SY5Y neuroblastoma cell viability; viability change, negative = cytotoxic: at 92.2 µM (top of the series); further: nearly all actives have a fitted effect of over 55% in size
In short: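 Luminescent ATP read-out (CellTiter-Glo) measures loss of viable SH-SY5Y neuroblastoma cells after 40 hr compound exposure at 37 °C. AC50 values derive from standard Hill modelling of qHTS concentration-response data.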

[12] = Cell Viability - Renal Proximal Tubule (AID 545); conditions: renal proximal tubule cells viability; at 91.7 µM (top of the series), primary cells of rat origin unless noted; further: nearly all actives have a fitted effect of over 40% in size
In short: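 Cytotoxicity is scored as a concentration-dependent drop in cellular ATP in primary rat renal proximal tubule cells exposed for 40 hr. AC50 derives from Hill modelling.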

[13] = Cell Viability - Mesenchymal (AID 546);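 further: cells exposed to compound for 40 hours before reading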
In short: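 Normal human renal glomerulus-derived kidney mesenchymal cells, 1000 per well in complete medium, were treated with compounds for 40 hr at 37 °C. Viability was read as intracellular ATP by CellTiter-Glo luminescence; AC50 values came from Hill-equation fits of qHTS concentration-response data.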

[14] = Cellular Toxicity (caspase-3) HepG2 (AID 654);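 further: cells exposed to compound for 16 hours before reading; 0% = DMSO alone and 100% = caspase signal from 100 µM tamoxifen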
In short: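 Cells plated 5 hr at 37 °C, compound added, incubated 16 hr at 37 °C. Caspase-Glo 3/7 reagent followed, 20 min at room temperature, then luminescence read. Activation scored as signal increase; AC50 from Hill fit.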

[15] = Cellular Toxicity (caspase-3) Jurkat (AID 655); conditions: Jurkat caspase-3 activation, luminescence, DMSO = 0%, tamoxifen = 100%; at 92.2 µM (top of the series);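 further: cells exposed to compound for 16 h at 37 °C before reading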
In short: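 Caspase 3/7 activation is scored as increased luminescence in Jurkat cells cultured with compound for 16 hours in complete medium. AC50 values come from Hill fits of qHTS concentration-response data normalized to DMSO and 100 uM tamoxifen controls.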

[16] = Cellular Toxicity (caspase-3) HUV-EC-C (AID 656)
In short: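 Read-out: luminescence proportional to caspase 3/7 activity, measured 20 min after adding Caspase-Glo 3/7 reagent. Cells (HUV-EC-C) had received compound for 16 hr at 37°C. Increases relative to DMSO and 100 uM tamoxifen gave concentration-response AC50 values.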

[17] = Cellular Toxicity (caspase-3) SHSY5Y (AID 657);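 further: cells exposed to compound for 16 hours at 37 °C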
In short: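 Cells plated and incubated 5 h at 37 °C, dosed over a concentration range, incubated 16 h, then given Caspase-Glo 3/7 reagent for 1 h at room temperature before luminescence reading. Staurosporine (10 uM) defined full stimulation.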

[18] = Cellular Toxicity (caspase-3) BJ (AID 658);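 further: 0% = DMSO basal and 100% = 10 µM staurosporine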
In short: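 Luminescent aminoluciferin-substrate cleavage reports caspase 3/7 activity in normal human BJ fibroblasts after 16 hr compound exposure at 37 °C. Normalized to DMSO (basal) and 10 uM staurosporine (100%); AC50 from Hill fit of concentration-response.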

[19] = Cellular Toxicity (caspase-3) MRC-5 (AID 659);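 further: 0% = DMSO basal and 100% = 10 µM staurosporine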
In short: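 Luminescence from caspase-cleaved aminoluciferin substrate (Caspase-Glo 3/7, 1 hr RT) reports caspase 3/7 activity in MRC-5 lung fibroblasts after 16 hr compound exposure. Normalized to DMSO basal and 10 uM staurosporine as 100%; AC50 from Hill fits.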

[20] = Cellular Toxicity (caspase-3) Mesangial (AID 660);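 further: cells exposed to compound for 16 h before the caspase read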
In short: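 Mesangial cells, 1000/well, 5 h settle at 37 °C; compound 16 h, 37 °C; Caspase-Glo 3/7 reagent 20 min RT; luminescence. Norm.: DMSO = 0%, tamoxifen 100 uM = 100%. AC50, Hill fit.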

[21] = Cellular Toxicity (caspase-3) SK-N-SH (AID 661);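 further: 0% = DMSO basal and 100% = 10 µM staurosporine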
In short: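 Human neuroblastoma SK-N-SH, 1500 cells/well, 5 hr pre-incubation, then compound 16 hr, 37 °C. Caspase-Glo 3/7 reagent, 1 hr RT, luminescence. Norm. to DMSO/10 uM staurosporine; Hill-fit AC50.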

[22] = Cellular Toxicity (caspase-3) H-4-II-E (AID 663);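 further: cells exposed to compound for 16 hr before readout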
In short: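 Luminescence from caspase-cleaved aminoluciferin substrate, read 20 min after reagent addition, reports caspase 3/7 activation in rat H-4-II-E cells after 16 hr compound exposure. Normalized to DMSO (basal) and 100 uM tamoxifen (100%); AC50 from Hill fits.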

CCCCOC(=O)c1ccccc1C(=O)OCCCC
inactive: Potency [1] > 92 µM | Potency [2] > 92 µM | Potency [3] > 92 µM | Potency [4] > 92 µM | Potency [5] > 92 µM | Potency [6] > 92 µM | activity change, negative = cytotoxicity [7] -7.34% | activity change, negative = cytotoxicity [8] -3.85% | Potency [9] | Potency [10] | Potency [11] | activity change, negative = cytotoxicity [12] 1.09% [at 91.7 µM] | outcome [13] | outcome [14] | caspase-3 activation [15] -1.56% | outcome [16] | outcome [17] | outcome [18] | outcome [19] | outcome [20] | outcome [21] | outcome [22]
